What was measured:
Settings in all cases: concentration: 1 μM, replicates: in singlicate; n = 1
CAMK2G = test system: CAMK2G
CAMK4 = test system: CAMK4
CAMKK1 = test system: CAMKK1
CAMKK2 = test system: CAMKK2
CASK = test system: CASK
CDC2L1 = test system: T1, CDC2L1
T1 construct: gene CDK11B

CDC2L2 = test system: CDC2L2
CDC2L5 = test system: T2, CDC2L5
T2 construct: gene CDK13

CDK11 = test system: T3, CDK11
T3 construct: gene CDK19

CDK2 = test system: CDK2
CDK3 = test system: CDK3
CDK4-cyclinD1 = test system: CDK4-cyclinD1
CDK4-cyclinD3 = test system: CDK4-cyclinD3
CDK4 = test system: CDK4
CDK5 = test system: CDK5
CDK7 = test system: CDK7
CDK8 = test system: CDK8
CDK9 = test system: CDK9
CDKL1 = test system: CDKL1
CDKL2 = test system: CDKL2
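Note: KINOMEscan kinase panel screen.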

| SMILES | %Inh (CAMK2G) | %Inh (CAMK4) | %Inh (CAMKK1) | %Inh (CAMKK2) | %Inh (CASK) | %Inh (CDC2L1) | %Inh (CDC2L2) | %Inh (CDC2L5) | %Inh (CDK11) | %Inh (CDK2) | %Inh (CDK3) | %Inh (CDK4-cyclinD1) | %Inh (CDK4-cyclinD3) | %Inh (CDK4) | %Inh (CDK5) | %Inh (CDK7) | %Inh (CDK8) | %Inh (CDK9) | %Inh (CDKL1) | %Inh (CDKL2) |
| --- | --- | --- | --- | --- | --- | --- | --- | --- | --- | --- | --- | --- | --- | --- | --- | --- | --- | --- | --- | --- |
| Cn1c(=O)c(F)c(Nc2ccc(I)cc2F)c2c(=O)n(OC[C@H](O)CO)cnc21 | 34% | 22% | 24% | 33% | 0% | 14% | 15% | 13% | 0% | 0% | 38% | 1% | 0% | 0% | 0% | 0% | 46% | 14% | 51% | 29% |
| COc1cc(Nc2ccnc3ccc(C(F)(F)F)cc23)cc(OC)c1OC [GW577382] | 12% | 10% | 15% | 0% | 25% | 0% | 17% | 0% | 19% | 4% | 16% | 39% | 0% | 10% | 0% | 1% | 47% | 0% | 6% | 21% |
| COc1ccc(Nc2nccc(N3CCC(NS(=O)(=O)c4ccc(NC(C)=O)cc4)C3)n2)cc1 (stereo not drawn) [GSK1379729] | 9% | 4% | 12% | 5% | 0% | 0% | 17% | 0% | 11% | 2% | 20% | 8% | 0% | 13% | 12% | 0% | 35% | 0% | 0% | 14% |
| CN1C(=O)C(Nc2ccccc2)=C(c2ccccc2)C1=O [SB-300079] | 0% | 0% | 0% | 0% | 0% | 0% | 0% | 0% | 0% | 0% | 12% | 9% | 0% | 11% | 5% | 6% | 13% | 1% | 4% | 13% |
| CCC(=O)c1c(-c2ccccc2)c2cc(Cl)ccc2c(=O)n1Cc1cc(S(C)(=O)=O)n(CC(N)=O)n1 | 0% | 0% | 0% | 0% | 0% | 0% | 6% | 0% | 0% | 0% | 0% | 0% | 0% | 0% | 0% | 2% | 0% | 0% | 23% | 0% |
| COc1cccc(C2=C(N(C)c3ccccc3)C(=O)NC2=O)c1 [SB-334865] | 9% | 0% | 0% | 0% | 30% | 43% | 27% | 0% | 0% | 3% | 12% | 2% | 8% | 0% | 0% | 0% | 6% | 39% | 0% | 23% |
| COc1cccc(-n2cnc3c(N)ncnc32)c1 [SKF-97416] | 8% | 4% | 4% | 6% | 20% | 0% | 2% | 36% | 1% | 4% | 17% | 37% | 0% | 31% | 0% | 33% | 0% | 0% | 13% | 8% |
| COc1ccc(CNC(=O)NC2CCN(c3ccnc(Nc4ccc(F)cc4)n3)C2)cc1 (stereo not drawn) [GSK1379706] | 38% | 0% | 17% | 26% | 19% | 2% | 0% | 0% | 22% | 3% | 20% | 52% | 0% | 49% | 0% | 4% | 60% | 5% | 10% | 31% |
| CCc1nc(-c2cccc(C)c2)c(-c2ccncc2)s1 | 0% | 0% | 0% | 0% | 0% | 0% | 3% | 0% | 0% | 0% | 8% | 6% | 0% | 0% | 3% | 0% | 0% | 7% | 33% | 4% |
| COc1ccc(-c2coc3ccc(-c4nnc(SCc5cccc(C#N)c5)o4)cc23)cc1 | 0% | 0% | 0% | 0% | 8% | 0% | 10% | 0% | 0% | 6% | 0% | 0% | 0% | 0% | 18% | 9% | 0% | 0% | 5% | 0% |
| O=C(Nc1n[nH]c2nc(-c3ccccc3)c(Br)cc12)C1CC1 [SB-708998] | 4% | 0% | 0% | 0% | 0% | 0% | 0% | 0% | 0% | 0% | 0% | 0% | 0% | 10% | 10% | 1% | 0% | 0% | 0% | 30% |
| COc1cc2ncn(-c3cc(OCc4ccc(S(C)(=O)=O)cc4)c(C(N)=O)s3)c2cc1OC [GW869979] | 0% | 0% | 0% | 0% | 37% | 0% | 14% | 31% | 0% | 0% | 0% | 14% | 16% | 9% | 0% | 0% | 0% | 0% | 0% | 0% |
| CCS(=O)c1ccc(-c2coc3ccc(-c4nnc(C)o4)cc23)cc1 (stereo not drawn) | 0% | 0% | 0% | 0% | 0% | 0% | 0% | 14% | 0% | 0% | 0% | 25% | 0% | 32% | 12% | 20% | 5% | 0% | 0% | 0% |
| CC(C)(C)c1ccc(C(=O)Nc2cn3cc(-c4ccccc4)ccc3n2)cc1 | 0% | 14% | 0% | 0% | 1% | 0% | 11% | 0% | 0% | 0% | 12% | 14% | 0% | 0% | 0% | 5% | 5% | 6% | 29% | 5% |
| CCn1c(-c2ccoc2)nc2cnccc21 [SB-733887] | 6% | 0% | 4% | 4% | 3% | 0% | 6% | 0% | 0% | 4% | 23% | 5% | 29% | 0% | 0% | 60% | 33% | 0% | 0% | 16% |
| CCCNC(=O)Nc1ccc(Oc2ncnc3ccn(C)c23)cc1 | 15% | 0% | 5% | 9% | 13% | 0% | 0% | 6% | 3% | 7% | 0% | 0% | 0% | 20% | 19% | 0% | 0% | 0% | 0% | 4% |
| Cc1ccccc1COc1cc(-n2cnc3cc(Cl)ccc32)sc1C(N)=O [GW813349] | 0% | 0% | 0% | 0% | 17% | 0% | 0% | 0% | 23% | 0% | 0% | 25% | 3% | 0% | 0% | 0% | 14% | 0% | 34% | 13% |
| Cc1cccc(-c2nc(Nc3ccc4c(cnn4C)c3)c3ccccc3n2)n1 [GW876731] | 0% | 0% | 2% | 0% | 0% | 0% | 6% | 0% | 10% | 6% | 0% | 0% | 0% | 1% | 0% | 11% | 0% | 0% | 0% | 23% |
| CCC(=O)c1c(-c2ccccc2)c2cc(Cl)ccc2c(=O)n1Cc1ccc(C(=O)O)cc1 | 0% | 0% | 0% | 0% | 0% | 0% | 0% | 0% | 0% | 0% | 0% | 0% | 0% | 0% | 0% | 0% | 4% | 0% | 0% | 7% |
| COc1cc2ncn(-c3cc(OCc4ccncc4)c(C(N)=O)s3)c2cc1OC [GSK336313] | 18% | 0% | 0% | 22% | 7% | 0% | 23% | 0% | 0% | 0% | 10% | 0% | 18% | 0% | 0% | 2% | 0% | 0% | 5% | 15% |
| COC(=O)c1c(-c2ccccc2)c2cc(Br)ccc2c(=O)n1Cc1ccc(S(C)(=O)=O)cc1 | 21% | 0% | 10% | 30% | 0% | 11% | 0% | 14% | 24% | 6% | 0% | 0% | 5% | 0% | 15% | 29% | 0% | 3% | 0% | 0% |
